# Results filed as inconclusive are left out. Entries that show only a call come without a potency. Active and inactive are the calls of the source. The call rests on the fitted dose curve; in most records, active means well fitted inhibition curve with a large enough effect; inconclusive means small, poorly fitted or top-dose-only effect; inactive means flat fitted curve, though single readings scatter.
# Test system: MKL-2
# Assay: qHTS assay to identify novel small-molecules to repurpose for Merkel cell carcinoma treatment (AID 1296009); further: nearly all actives have a fitted effect of over 60% in size
# Conditions: MCC and control cell lines, CellTiter-Glo viability, 72 h; series mostly up to 46 µM
# Summary of the method: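 Cells exposed to NPC (8-point) and MIPE (11-point) compound dilutions for 72 hr at 37 degree celsius; viability read by CellTiter-Glo luminescence, normalized to no-cell and DMSO in-plate controls.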
# Potency means the concentration at half of the fitted maximal effect.
row,SMILES,Potency
1,CC(C)(C)c1nnc(NS(=O)(=O)c2ccc(N)cc2)s1,inactive
2,N=C(N)N,inactive
3,Cc1ccc(C(=O)c2ccc(CC(=O)O)n2C)cc1,inactive
4,CCCCCCCC/C=C/C(=O)O,inactive
5,O=C(/C=C/c1ccccc1)NCCO,inactive
6,COc1cc2c3cc1Oc1cc(ccc1O)C[C@@H]1c4c(cc(OC)c(O)c4Oc4ccc(cc4)C[C@@H]3N(C)CC2)CC[N+]1(C)C,inactive
7,O=C(O)Cc1ccc2c(c1)C(=O)c1ccccc1CO2,inactive
8,O=C(Nc1ccc(C(=O)O)c(O)c1)c1ccccc1,inactive
9,CO[C@@]1(NC(=O)Cc2cccs2)C(=O)N2C(C(=O)O)=C(COC(N)=O)CS[C@@H]21,inactive
10,Nc1ccc(O)c(C(=O)O)c1,inactive
11,C=CCCCCCCCCC(=O)O,inactive
12,Nc1c(CC(=O)O)cccc1C(=O)c1ccc(Br)cc1,inactive
13,O=C(OCc1ccccc1)c1ccccc1,inactive
14,CCCCCCCCCCCCOCCO,inactive
15,CN(C)[C@@H]1C(=O)C(C(=O)NCN2CCCC2)=C(O)[C@@]2(O)C(=O)C3=C(O)c4c(O)cccc4[C@@](C)(O)C3C[C@@H]12 (stereo partly specified),inactive
16,O=C(O)Cc1ccc(-c2ccccc2)cc1,inactive
17,Cc1c(Nc2ncccc2C(=O)O)cccc1C(F)(F)F,inactive
18,CC(C(=O)O)c1ccc2c(c1)[nH]c1ccc(Cl)cc12 (stereo unspecified),inactive

row,SMILES,Potency
1,CCCOC(=O)c1ccc(O)cc1,inactive
2,CCCCCCCCCCCC(=O)[O][Sn]([CH2]CCC)([CH2]CCC)[O]C(=O)CCCCCCCCCCC,inactive
3,O=C(O)/C=C\C(=O)O,inactive
4,CCOC(=O)c1ccccc1O,inactive
5,Cc1c(N)c(=O)n(-c2ccccc2)n1C,inactive
6,C[N+]1(C)[C@@H]2CC(OC(=O)[C@H](CO)c3ccccc3)C[C@H]1[C@@H]1O[C@@H]12 (stereo partly specified),inactive
7,c1ccc2sc(SSc3nc4ccccc4s3)nc2c1,inactive
8,COc1cc(NC(C)CCCN)c2ncccc2c1 (stereo unspecified),4.22 µM (active)
9,CCCC(=O)OC[C@@H](OC(=O)CCC)[C@@H](OC(=O)CCC)[C@H](Cn1c2nc(=O)[nH]c(=O)c-2nc2cc(C)c(C)cc21)OC(=O)CCC,3.35 µM (active)
10,CC(=O)c1ccc(OCC(=O)N2CCCCC2)cc1,inactive
11,CCOc1ccc2nc(S(N)(=O)=O)sc2c1,inactive
12,CN(C)CCn1nnnc1SCC1=C(C(=O)O)N2C(=O)[C@@H](NC(=O)Cc3csc(N)n3)[C@H]2SC1,inactive
13,CCCCCCCCCCCCCCCC(=O)OC(C)C,inactive
14,CCCCCCCCCCCCCCCCCC(=O)O,inactive
15,CNC(=O)c1c(I)c(NC(=O)CCCCC(=O)Nc2c(I)c(C(=O)O)c(I)c(C(=O)NC)c2I)c(I)c(C(=O)O)c1I,inactive
16,CCC1C(=O)OCC1Cc1cncn1C (stereo unspecified),inactive
17,Nc1ccc(C(=O)O)c(O)c1,inactive
18,[O-][n+]1ccccc1SSc1cccc[n+]1[O-],0.58 µM (active)

# — PubChem BioAssay (NCATS)
